High-throughput results deposited in PubChem BioAssay by SRMLSC.
NADH enzymes – inhibitors of enzymes used to reach an NAD/NADH endpoint. coupled PK/LDH NADH assays, four targets. IC50, µM (series often up to 10 µM), for the others: top-dose inhibition. 0.02% of 65,000 active. AID 774;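 active means single-dose screening hits from any of four coupled enzyme assays that gave an IC50 when retested across doses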;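 further: the DPM-DC format reads NADH fluorescence rather than 340 nm absorbance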
MK inhibit – S. pneumoniae mevalonate kinase inhibition | purified MK, PK/LDH-coupled NADH absorbance 340 nm | inhibition, % at 10 µM | 0.48% of 65,000 active;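 active means ranked among the strongest by inhibition in the single 10 µM screen, a fixed top-ranked set picked for dose follow-up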
Spn DPM-DC inh – inhibitors of Streptococcus pneumoniae diphosphomevalonate decarboxylase | purified DPM-DC, PK/LDH coupled NADH fluorescence | 0.49% of 65,000 active | AID 556 | calls only at 10 µM;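 active means the 320 compounds with the highest percent inhibition in the single-dose primary screen, excluding strongly autofluorescent ones, cut at about 32% in these data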;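 further: kinetic rate of NADH fluorescence loss reporting ADP formed by the decarboxylase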
Abs 340nm – compounds absorbing at 340 nm | fold change at 10 µM | compound absorbance at 340 nm, fold over control | 65,000 tested, under 10 active;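 active means at 10 µM dose, initial 340 nm absorbance at least 2 fold that of control wells; inactive means change under 2 fold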;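 further: initial absorbance extrapolated from kinetic A340 decline of NADH oxidation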
Fluor 339 460 – intrinsic fluorescence of library compounds, ex339/em460 – biochemical, MLSMR library, data from DPM-DC assay, artefact control, profiling panel; compound autofluorescence, ex339/em460 nm, NADH buffer; hits give high values; 1 = no-compound wells, NADH background; fluorescence fold increase at 10 µM; 5.5% of 65,000 active;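 active means at 10 µM, mean starting fluorescence two-fold or more over control wells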;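 further: signal is the first read of a kinetic run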
PMK inhibit – S. pneumoniae PMK inhibition; AID 539; purified PMK, PK/LDH-coupled NADH absorbance 340 nm; 0.49% of 65,000 active; inhibition, % at 10 µM;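 active means top-ranked compounds by inhibition in the single 10 µM screen, taking a fixed number of the strongest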;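 further: 0% = full reaction with DMSO carrier and 100% = background rate without enzyme reaction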
Active calls of the source: *; [ ] = dose if it differs, or a comment. Only some compounds are listed: those with a hit (about 6.8% of all), similar ones and a draw of the others.

CCCc1nc(SCC(N)=O)[nH]c(=O)c1CC was read as NADH enzymes 7%, MK inhibit 5, Spn DPM-DC inh inactive, Abs 340nm 0.98, Fluor 339 460 1.1 and PMK inhibit 16.
c1ccc2c(c1)nc(NCC1CCCO1)c1nnnn12 (stereo not drawn) was read as NADH enzymes 3%, MK inhibit 0, Abs 340nm 1.1, Fluor 339 460 2.1* and PMK inhibit 5.
For COc1ccc2cc3cc(C(=O)Nc4ccc5c(c4)OCO5)oc3nc2c1 the results were NADH enzymes 7%, MK inhibit 0, Spn DPM-DC inh inactive, Abs 340nm 1.1, Fluor 339 460 1.3 and PMK inhibit 21.
CCN(CC)CCNC(=O)c1sc2nc(-c3ccccc3)cn2c1C was read as NADH enzymes 6%, MK inhibit 0, Spn DPM-DC inh inactive, Abs 340nm 1, Fluor 339 460 1.1 and PMK inhibit 18.
For Cc1ccccc1-n1nnnc1SC1CCOC1=O (stereo not drawn) the results were NADH enzymes 4%, MK inhibit 3, Spn DPM-DC inh inactive, Abs 340nm 0.98, Fluor 339 460 1.1 and PMK inhibit 8.
CCCCN(C(=O)NC(=O)Nc1ccccc1OC)S(C)(=O)=O was read as NADH enzymes 4%, MK inhibit 5, Spn DPM-DC inh inactive, Abs 340nm 0.99, Fluor 339 460 1.1 and PMK inhibit 6.
Screening CCOC(=O)N1C(=O)c2cc(OC)ccc2S1(=O)=O returned NADH enzymes 19µM*, MK inhibit 9, Spn DPM-DC inh inactive, Abs 340nm 1, Fluor 339 460 1.2 and PMK inhibit 29*.
Cc1nn(C)cc1C1C2=C(CC(C)(C)CC2=O)OC2=C1C(=O)CC(C)(C)C2 was read as NADH enzymes 1%, MK inhibit 0, Spn DPM-DC inh inactive, Abs 340nm 0.99, Fluor 339 460 1 and PMK inhibit 5.
N=c1c(C(=O)NCc2ccc(F)cc2)cc2c(=O)n3ccccc3nc2n1CCCN1CCOCC1 was read as NADH enzymes 2%, MK inhibit 1, Abs 340nm 0.98, Fluor 339 460 3* and PMK inhibit 14.
Screening CSc1nc(NCc2ccco2)c2c3c(sc2n1)CN(C)CC3 returned NADH enzymes 7%, MK inhibit 10, Spn DPM-DC inh inactive, Abs 340nm 1.1, Fluor 339 460 1.8 and PMK inhibit 0.
CCOC(=O)C1CCN(S(=O)(=O)c2cccc(-c3cn4cccnc4n3)c2)CC1 was read as NADH enzymes 5%, MK inhibit 9, Abs 340nm 1.1, Fluor 339 460 2.1* and PMK inhibit 0.
Screening CCCCn1c(=NC(=O)c2ccc3c(c2)OCO3)c(C#N)cc2c(=O)n3cccc(C)c3nc21 returned NADH enzymes 11%, MK inhibit 4, Spn DPM-DC inh inactive, Abs 340nm 1.1, Fluor 339 460 2.3* and PMK inhibit 5.
`Nc1ccc(-c2nc3ccccc3[nH]2)cc1` gave NADH enzymes 3%, MK inhibit 6, Abs 340nm 1.1, Fluor 339 460 2.1* and PMK inhibit 0.
Cc1ccc(CNC(=O)c2cc3c(=O)n4cccc(C)c4nc3n(CC3CCCO3)c2=N)cc1 (stereo not drawn) was read as NADH enzymes 5%, MK inhibit 10, Abs 340nm 1, Fluor 339 460 4* and PMK inhibit 0.
For Cc1nc2sc(C(c3ccccc3)N3CCN(C)CC3)c(O)n2n1 (stereo not drawn) the results were NADH enzymes 3%, MK inhibit 4, Spn DPM-DC inh inactive, Abs 340nm 1.1, Fluor 339 460 1.1 and PMK inhibit 5.
COc1ccc(C(=O)Cn2c(=O)c(CCC(=O)O)nn3c4ccccc4nc23)cc1OC was read as NADH enzymes 17%, MK inhibit 11, Spn DPM-DC inh inactive, Abs 340nm 1.1, Fluor 339 460 2.8* and PMK inhibit 11.
Screening O=C(CCSc1ccc(Cl)cc1)N1CCN(c2ncccn2)CC1 returned NADH enzymes 4%, MK inhibit 1, Spn DPM-DC inh inactive, Abs 340nm 1, Fluor 339 460 1.2 and PMK inhibit 11.
`CCCOc1ccc2oc(=O)c3c(c2c1)CCCN3C(=O)CN1CCN(c2ncccn2)CC1` gave NADH enzymes 15%, MK inhibit 15, Spn DPM-DC inh inactive, Abs 340nm 1.1, Fluor 339 460 1.9 and PMK inhibit 8.
For COc1ccc(-c2cc(C(F)(F)F)nc(SCCC(=O)N3CCOCC3)n2)cc1 the results were NADH enzymes 9%, MK inhibit 12, Spn DPM-DC inh inactive, Abs 340nm 1, Fluor 339 460 2* and PMK inhibit 14.
Screening COc1ccc(-c2nc(CN3CCC(C(=O)N4CCc5ccccc54)CC3)c(C)o2)cc1OC returned NADH enzymes 2%, MK inhibit 7, Spn DPM-DC inh inactive, Abs 340nm 1, Fluor 339 460 1.1 and PMK inhibit 0.
`Cc1cc(N2CCN(C(=O)c3ccco3)CC2)n2nc(-c3cccc(Cl)c3)cc2n1` gave NADH enzymes 15%, MK inhibit 8, Spn DPM-DC inh active, Abs 340nm 1, Fluor 339 460 0.7 and PMK inhibit 2.
Screening CCN1CCN(C(=O)Nc2cccc3ccccc23)CC1 returned NADH enzymes 2%, MK inhibit 6, Spn DPM-DC inh inactive, Abs 340nm 1, Fluor 339 460 1.6 and PMK inhibit 0.
For Cc1cccc(C)c1NC(=O)N1CCC(N2CCCCC2)CC1 the results were NADH enzymes 6%, MK inhibit 0, Spn DPM-DC inh inactive, Abs 340nm 0.99, Fluor 339 460 1.1 and PMK inhibit 17.
For CCCCc1cc(=O)oc2c(CN(C)C)c(O)ccc12 the results were NADH enzymes 9%, MK inhibit 10, Abs 340nm 1.1, Fluor 339 460 3.6* and PMK inhibit 8.
`O=C(O)c1ccc(COCC(F)(F)C(F)F)o1` gave NADH enzymes 4%, MK inhibit 10, Spn DPM-DC inh inactive, Abs 340nm 1.1, Fluor 339 460 1.1 and PMK inhibit 1.
Screening CCn1cc(C(=O)NCc2ccco2)c(=O)c2cc(F)c(N3CCN(C(=O)c4ccco4)CC3)cc21 returned NADH enzymes 4%, MK inhibit 3, Spn DPM-DC inh active[fluoresces], Abs 340nm 1, Fluor 339 460 2.4* and PMK inhibit 10.
Screening N#CCCSc1ccccc1NC(=O)c1ccc(S(=O)(=O)N2CCCC2)cc1 returned NADH enzymes 8%, MK inhibit 10, Spn DPM-DC inh inactive, Abs 340nm 0.97, Fluor 339 460 1.1 and PMK inhibit 15.
COC(=O)c1[nH]c2ccccc2c1NC(=O)CN1CCN(C(=O)c2ccco2)CC1 was read as NADH enzymes 4%, MK inhibit 12, Spn DPM-DC inh inactive, Abs 340nm 1, Fluor 339 460 1.5 and PMK inhibit 1.
